About 83,000 compounds went through this panel and 20% of them were active in at least one assay; those are over-represented in the sample as a whole.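 Activity criterion: percent growth below 10, measured after cells in 96-well plates were exposed to a single compound concentration for 48 hours.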 Values without a mark were called inactive. Activity calls are given as the source filed them.

Consider 16 compounds from PubChem BioAssay (NCI).

Common to all, as to assay: NCI-60 one-dose screen, 48 h (100 = growth as untreated, 0 = no growth, -100 = all killed)
What all share (conditions): 10 µM unless noted

Experiment [1] relates to DU-145 prostate.
Experiment [2] deals with K-562 leukemia.
Experiment [3] deals with MALME-3M melanoma.
Experiment [4] concerns MDA-MB-231 breast.
Experiment [5] has as its system SF-268 CNS.
In experiment [6] the test system is SF-295 CNS.
In experiment [7] the test system is SF-539 CNS.
Experiment [8] concerns UACC-257 melanoma.

On to `CCCCCc1ccc(S(=O)(=O)Nc2cc(-c3csc(NC(=O)CN4CCN(C)CC4)n3)ccc2N2CCN(C)CC2)cc1`, for which the growth in experiment [1] is 15.9%; in experiment [2], 1.1% (active); in experiment [3], -91.4% (active); in experiment [4] it was -52.7% (active); in experiment [5], -33.5% (active); in experiment [6] it was -63.9% (active). Further, the growth in experiment [7] was -86.2% (active); in experiment [8] it was -58.4% (active).

`COC(=O)C[Se]C(=O)Cc1c(C)n(C(=O)c2ccc(Cl)cc2)c2ccc(OC)cc12`: the growth in experiment [1] was 25.6%; in experiment [2], 54%; in experiment [3], 46.5%; in experiment [4], 30.9%; in experiment [5], 40.7%; in experiment [6], 9.86% (active). In addition, the results for the growth in experiment [7] and in experiment [8] were 39.9% and 65.2%, respectively.

As for `CCOC(=O)C(=O)CC(=O)N1C(=S)NC(=O)C1CC(C)C` (stereo not drawn), the growth in experiment [1] is 108%; in experiment [2], 107%; in experiment [3], 101%; in experiment [4] it was 101%; in experiment [5], 94.8%; in experiment [6], 102%. Also, the growth in experiment [7] is 96.1%; in experiment [8], 102%.

Take `C=CCN(C)S(=O)(=O)/N=C1\NC(=O)NC1=C(Cl)Cl`: the growth in experiment [1] was 72.8%; in experiment [2] it was -3.52% (active); in experiment [3] it was -69.4% (active); in experiment [4] it was -25.5% (active); in experiment [5], 32.2%; in experiment [6] it was 102%. Moreover, the growth in experiment [7] is -23.6% (active); in experiment [8], 57.4%.

With `CN1CCN(Cc2ccc(NC(=O)c3cncc(C#Cc4cnc5ccc(OCC6(C)COC6)nn45)c3)cc2C(F)(F)F)CC1`, the growth in experiment [1] is -85.3% (active); in experiment [2], 4.99% (active); in experiment [3] it was -79.8% (active); in experiment [4], -74.1% (active); in experiment [5], -62.2% (active); in experiment [6], -97.1% (active). In addition, the growth was -88.6% (active) in experiment [7] and -70.6% (active) in experiment [8].

For `COc1cc(Cn2cc3c(c2)-c2onc(CN4CCOCC4)c2CC3)cc(OC)c1OC`, the growth in experiment [1] was 113%; in experiment [2], 72.5%; in experiment [3], 91.8%; in experiment [4], 82.6%; in experiment [5], 99.7%; in experiment [6] it was 93%. For the same compound, the growth was 99.2% in experiment [7] and 101% in experiment [8].

With `COc1ccc2c(c1)c(CC(=O)[Se]CC(=O)O)c(C)n2C(=O)c1ccc(Cl)cc1`, the growth in experiment [1] was 85%; in experiment [2], 95.8%; in experiment [3], 112%; in experiment [4], 54.1%; in experiment [5], 64.1%; in experiment [6] it was 11.1%. In addition, the growth in experiment [7] is 66.8%; in experiment [8], 110%.

`C=CCn1c(SCC(=O)Nc2ccc(C(=O)/C=C/c3ccc(C)cc3)cc2)nnc1-c1c[nH]c2ccccc12`: the growth was 98.4% in experiment [1]; 61.1% in experiment [2]; 95% in experiment [3]; 89% in experiment [4]; 79.4% in experiment [5]; 66.9% in experiment [6]. The results for the growth in experiment [7] and in experiment [8] were 90.9% and 112%, respectively.

For the compound `O=C(NCCN1CCCC1)c1ccc(-c2nc3ccc4[nH]ncc4c3c3c2CCCC3)cc1`, the growth in experiment [1] was 6.08% (active); in experiment [2] it was 0.479% (active); in experiment [3], -2.3% (active); in experiment [4], -2.53% (active); in experiment [5] it was -11.3% (active); in experiment [6], 3.28% (active). Also, the growth is -63.2% (active) in experiment [7] and 23.8% in experiment [8].

Regarding `Cc1c(Cl)cccc1S(=O)(=O)Nc1ccc2c(c1)C(=O)N(C1CCC(=O)NC1=O)C2=O` (stereo not drawn), the growth is 108% in experiment [1]; 101% in experiment [2]; 55% in experiment [3]; 46.8% in experiment [4]; 82.1% in experiment [5]; 91.7% in experiment [6]. Also, the growth is 102% in experiment [7] and 113% in experiment [8].

In the case of `CC(=O)c1cc(C(=O)c2ccc(Br)cc2)n2cc(C)cc(C)c12`, the growth in experiment [1] was 94.8%; in experiment [2], 93.1%; in experiment [3], 111%; in experiment [4] it was 90%; in experiment [5], 89.7%; in experiment [6] it was 96%. In addition, the growth in experiment [7] is 88.4%; in experiment [8], 105%.

Regarding `CCc1nn2c(C)cc(C)nc2c1Cc1ccc(/C=C/CN2CCN(CCOCCOCCN3CCN(C/C=C/c4ccc(Cc5c(CC)nn6c(C)cc(C)nc56)cc4)CC3)CC2)cc1`, the growth was -31.6% (active) in experiment [1]; -51.2% (active) in experiment [2]; -92.4% (active) in experiment [3]; -66.2% (active) in experiment [4]; -53.8% (active) in experiment [5]; -52.7% (active) in experiment [6]. The growth in experiment [7] was -83.7% (active); in experiment [8], -67.6% (active).

Turning to `Oc1cccc2ccc(-c3nnc(SCc4ccc(O)c5ncccc45)n3-c3ccccc3)nc12`, the growth is 25.2% in experiment [1]; 12.4% in experiment [2]; -3.5% (active) in experiment [3]; 29.7% in experiment [4]; 22.8% in experiment [5]; 2.95% (active) in experiment [6]. The growth is 4.73% (active) in experiment [7] and -2.75% (active) in experiment [8].

On to `NC(N)=Nc1ccc(Oc2ccc(Nc3ccc(Cl)c(C(F)(F)F)c3)cc2)cc1`, for which the growth in experiment [1] was 39%; in experiment [2], 7.03% (active); in experiment [3], 61.7%; in experiment [4], 28.4%; in experiment [5], 39%; in experiment [6] it was 22.3%. The growth was 25.5% in experiment [7] and 68.3% in experiment [8].

Consider `NC(N)=Nc1ccc(Oc2cccc(NC(N)=Nc3ccc(I)cc3F)c2)cn1`, for which the growth in experiment [1] is 88.3%; in experiment [2], 46.1%; in experiment [3], 75.5%; in experiment [4], 62.8%; in experiment [5], 36.3%; in experiment [6] it was 47.3%. Moreover, the growth was 60.3% in experiment [7] and 75.6% in experiment [8].

In the case of `COc1ccc(C(=O)c2c(N)c(C#N)cn2-c2ccccc2OC)cc1`, the growth is 52.4% in experiment [1]; 13.3% in experiment [2]; 42% in experiment [3]; 48.6% in experiment [4]; 44.1% in experiment [5]; 8.45% (active) in experiment [6]. Besides, the growth in experiment [7] is 12.4%; in experiment [8], 66.9%.
